Source: PubChem BioAssay (several laboratories)
Shown are actives, neighbours in structure and some others; about 1.7% of the full set was active somewhere.
CHT block – inhibitors of human choline transporter CHT; High affinity choline transporter 1 (Homo sapiens), Q9GZV3; CHT-expressing cells, membrane potential dye, choline response; active compounds read low; B-score at 10 µM; hit rate 0.86% among 310,000; AID 488975, 2010;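 active = B-score over 3 SD under the library average, and starting fluorescence ratio not unusually high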;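 note: choline stimulus applied at its EC90 after an EC20 pre-addition; B-score computed on integrated fluorescence ratio after choline addition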
Target sequence (Q9GZV3 whole entry, looked up): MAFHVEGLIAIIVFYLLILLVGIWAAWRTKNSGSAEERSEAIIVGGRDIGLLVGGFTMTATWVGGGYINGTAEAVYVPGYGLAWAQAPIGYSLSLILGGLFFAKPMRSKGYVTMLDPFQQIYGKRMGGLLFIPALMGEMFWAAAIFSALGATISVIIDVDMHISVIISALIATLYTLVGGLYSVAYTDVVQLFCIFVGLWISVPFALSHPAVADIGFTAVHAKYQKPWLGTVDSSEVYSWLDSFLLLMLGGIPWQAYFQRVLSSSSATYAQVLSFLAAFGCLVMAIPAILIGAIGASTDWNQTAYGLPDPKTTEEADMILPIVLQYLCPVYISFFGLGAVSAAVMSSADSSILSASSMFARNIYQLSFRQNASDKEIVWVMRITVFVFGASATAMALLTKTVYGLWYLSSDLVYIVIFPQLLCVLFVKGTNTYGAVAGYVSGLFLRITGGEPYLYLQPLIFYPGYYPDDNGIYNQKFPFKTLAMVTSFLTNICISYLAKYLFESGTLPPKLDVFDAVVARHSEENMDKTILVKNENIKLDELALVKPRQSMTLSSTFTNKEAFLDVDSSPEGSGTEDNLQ
CHT allo act – CHT positive allosteric modulators, primary screen, cell-based, membrane potential dye, choline EC20; High affinity choline transporter 1 (Homo sapiens), Q9GZV3; CHT-expressing cells; active compounds read high; LV-AA mutant CHT in HEK293 cells; B-score at 10 µM; hit rate 0.49% among 310,000;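 active = initial fluorescence not abnormally high and integrated response B-score, plate-corrected, over 3 SD above library mean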
H9c2 TAG inh – inhibitors of triacylglycerol accumulation, primary screen, cell-based, uHTS, fluorescence, H9c2; AID 651582, 2012; inhibition, % at 12.5 µM; hit rate 0.66% among 230,000; H9c2 cells, Nile Red lipid (TAG) fluorescence; cells loaded with 200 µM oleic acid;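 active = pattern-corrected inhibition of lipid staining of at least 50% with the nuclear-stain viability signal not falling by more than 50%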;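 note: 0% = DMSO wells and 100% = triacsin C control wells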
MIN6 prolif-1 – inducers of MIN6 beta-cell proliferation, primary screen, ATP luminescence, uHTS | proliferation, % at 10 µM | AID 2380, 2010 | MIN6 cells proliferation, ATPlite luminescence, 48 h; cells starved in 0.2% serum; 100% = growth in 10% serum | hit rate 0.29% among 330,000;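 active = compounds whose signal lies at least 3.5 SD above the mean of all wells on their plate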;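 note: 0% = DMSO-treated cells in low-serum medium and 100% = 10% serum control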
MIN6 prolif-2 – inducers of beta-cell proliferation in MIN6, confirmation, MIN6 cells, mouse | AID 463095, 2010 | shares compounds with MIN6 prolif-1 | 920 tested, under 10 active | ATPlite luminescence, 48 h; cells kept in 0.2% serum; scaled between 0.2% and 10% serum | proliferation increase, % at 50 µM;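 active = proliferation increase above 40% at any of the four tested concentrations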
Active calls of the source: *; i = inactive; . = no result given.

SMILES	CHT block	CHT allo act	H9c2 TAG inh	MIN6 prolif-1	MIN6 prolif-2
CC1CC(C)CN(c2nc3c(c(=O)[nH]c(=O)n3C)n2CCCSc2nc3ccccc3s2)C1 (centres undefined)	.	.	4.4	.	.
Cc1cc2nc(-c3ccncc3)cc(C(F)(F)F)n2n1	i	i	-0.1	9.3*	3.7
CCOC(=O)c1cc2c(=O)n3ccccc3nc2n(Cc2ccco2)c1=NC(=O)c1cccnc1	i	i	13.8	9.5*	-4.7
COc1cccc2c1c(NC(=O)Nc1ccc(F)cc1F)nn2C	i	i	-8.4	6.8*	-2.8
COc1ccc(COn2c(=O)c(C)[n+]([O-])c3ccccc32)cc1OC	i	i	8.4	5.1*	0.7
CCC(C)(C(=O)NC1CCCC1)N(Cc1ccco1)C(=O)c1ccc2c(c1)OCO2 (centres undefined)	i	i	.	8.7*	-4.5
CCCCC(OC(=O)CN1C(=O)COc2ccccc21)C(=O)NC1CCCCC1 (centres undefined)	i	i	.	10.9*	-4.5
Cc1[nH]c2ccccc2c1C(=O)NS(=O)(=O)Nc1ccc(F)cc1	i	i	4.4	8.8*	-4.3
CS(=O)(=O)N1CCC(C(=O)NCc2ccco2)CC1	i	i	.	7.7*	-3.1
Nc1ccc(S(=O)(=O)N2CCCc3ccccc32)cc1	i	i	-8.2	13.6*	-1.5
CC(=O)c1cccc(-c2ccnc3c2CC(C(=O)Nc2cccc(C(F)(F)F)c2)O3)c1 (centres undefined)	.	.	-18.5	.	.
Cc1cc(S(=O)(=O)Nc2ccc(C(=O)NCc3ccncc3)cc2)ccc1F	i	i	11.8	2.9	.
Cc1cccc(N2CCN(C(=O)C3CCN(c4ncnc5c4nc4n5CCCCC4)CC3)CC2)c1C	i	i	.	-1.1	.
CCOc1ccc(CCNS(=O)(=O)c2ccc3c(c2)N(C(C)=O)CCO3)cc1OCC	i	i	.	15.3*	-2.4
CCOc1ccc(-n2c(-c3ccc(Cl)cc3)c[n+]3c2SCC3)cc1	i	i	-39.7	-7.0	.
COC(=O)c1cccc(NC(=O)NC23CC4CC(CC(C4)C2)C3)c1	i	i	3.1	0.0	.
CC(NC(=O)CN1C(=O)NC2(CCCCCCC2)C1=O)c1ccccc1 (centres undefined)	.	.	5.1	9.5*	-0.1
Cc1nc(/N=C(\N)NC(=O)c2ccccc2)nc2ccccc12	i	i	.	-2.6	.
Cc1ccccc1C(=O)N1CCC(C(=O)NN2C(=O)NC3(CCCCC3)C2=O)CC1	.	.	-2.5	-2.3	.
CNc1cc(C)nc(-n2nc(C)cc2C)n1	i	i	.	-1.7	.
O=C(CN1CCC(Cc2ccccc2)CC1)N1CCc2ccccc2C1	i	i	-0.8	9.0*	-5.4
Fc1ccc(-n2c(-c3ccc4ccccc4n3)n[nH]c2=S)cc1	i	i	-0.2	7.9*	-0.7
CCNc1nc2ccccc2[nH]1	i	i	-11.5	0.7	.
O=C(Nc1cccc(Cl)c1)Nc1cc(S(=O)(=O)N2CCCCC2)ccc1Cl	i	i	-22.8	-5.5	.
CN(C)c1cccc2c1c(NC(=O)Nc1ccc(Cl)cc1Cl)nn2C	i	i	3.8	0.5	.
SMILES	CHT block	CHT allo act	H9c2 TAG inh	MIN6 prolif-1	MIN6 prolif-2
Cc1ccn(CCC(=O)N2CCCC(CCC(=O)N3CCN(c4ccccn4)CC3)C2)n1 (centres undefined)	i	i	0.3	-5.1	.
COC(=O)c1c(C(=O)OC)c(-c2ccc(Br)cc2)n2c1CS(=O)C2 (centres undefined)	i	i	.	-3.3	.
COCC(=O)Nc1sc2c(c1C(=O)OC)CCCC2	i	i	17.0	7.7*	-5.5
CC1CCCC(C)N1C(=O)c1cccc2c1-c1ccccc1/C2=N/O (centres undefined)	i	i	9.8	5.5*	-5.7
CCCCCCNC(=O)Nc1ccccc1	i	i	.	8.2*	-3.9
COc1cc(C(=O)OCC(=O)NC2CCCCCC2)ccc1OCC(C)C	i	i	3.3	11.4*	-0.7
O=C(Nc1ccccc1Br)c1cccc2ccccc12	i	i	-0.8	8.7*	-2.9
CCN1C(=O)[C@H]2[C@@H](c3ccc(-c4cccc(Cl)c4)cc3)N[C@@](CC(C)C)(C(=O)OC)[C@H]2C1=O	.	.	28.7	-5.9	.
CCOc1ccc(S(=O)(=O)N(CC)CC)cc1NC(=O)CSCc1c(C)noc1C	i	i	-1.7	10.8*	-2.6
COc1ccc(C2=NOC(C(=O)NCc3cccs3)C2)cc1OC (centres undefined)	i	i	.	-2.7	.
CC(C)CCNc1nc(N)c([N+](=O)[O-])c(NC2CCCCC2)n1	i	i	.	8.8*	-1.4
Cc1ccccc1N1CCN(C2CCCN(C(=O)c3cn4cccc(C)c4n3)C2)CC1 (centres undefined)	.	.	.	-1.1	.
C[C@@H]1CN([C@@H](C)CO)C(=O)CCCn2cc(nn2)CO[C@H]1CN(C)S(=O)(=O)c1ccccc1F	.	.	-4.3	.	.
O/N=C/c1cn(-c2ccccc2)nn1	i	i	.	7.6*	2.2
CC1(C)Cc2cccc(OCC(=O)Nc3ccccc3F)c2O1	i	i	-6.6	14.7*	-4.7
c1ccc(-c2ccc3ccccc3n2)cc1	i	i	.	4.6	.
CCN(Cc1cc2ccccc2[nH]c1=O)C(=O)c1cccc([N+](=O)[O-])c1	i	i	.	-1.0	.
COC(=O)c1cc(S(=O)(=O)N2CCN(c3cccc(Cl)c3)CC2)c[nH]1	i	i	-19.5	4.0	.
NNC(=O)[C@H](Cc1ccccc1)NC(=O)NCCc1ccccc1	i	i	.	2.1	.
CCCn1c(=O)c(C(=O)NCc2cccnc2)c(O)c2ccccc21	i	i	.	-3.5	.
c1ccc(Cn2nnnc2CN2CCCC2)cc1	i	i	.	4.8*	1.7
Cc1cc(S(=O)(=O)NCC(c2ccc3c(c2)OCO3)N2CCOCC2)ccc1F (centres undefined)	i	i	-2.3	-2.5	.
O=C(CSc1nnc(CNC(=O)c2cccs2)o1)Nc1cccc(C(F)(F)F)c1	i	i	-25.6	5.1*	-1.0
Cc1onc(-c2ccccc2)c1CNS(=O)(=O)c1ccccc1[N+](=O)[O-]	i	i	3.1	-1.1	.
CCN(CC)C(=O)[C@]1(c2ccccc2)C[C@@H]1CN	i	i	.	12.2*	0.7
CCOC(=O)CSc1nc2ccccc2c(=O)n1C1CCCC1	i	i	-17.1	5.3*	-6.5
O=C(CN1CCN(c2ccc(F)cc2)CC1)N1CCC(Cc2ccccc2)CC1	i	i	.	-4.5	.
CC(=O)O[C@]1(C(C)=O)CCC2C3C=C(C)C4=CC(=O)CC[C@]4(C)C3CC[C@@]21C (some centres undefined)	i	i	.	0.7	.
